An excerpt weighted towards active compounds, which were near 3.8% of everything screened.
NTR1 agonist: activates human neurotensin receptor 1. P30989. NTR1-U2OS beta-arrestin-GFP spot imaging, agonist mode. activation, % at 20 µM. actives 0.17% (n = 330,000). AID 493036;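 active = activation at or above 40% of the spot to cytoplasm intensity ratio, with at least 20 cells analyzed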;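 note: 0% = DMSO without peptide and 100% = 100 nM NTR1 peptide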
Target sequence (P30989 whole entry, looked up): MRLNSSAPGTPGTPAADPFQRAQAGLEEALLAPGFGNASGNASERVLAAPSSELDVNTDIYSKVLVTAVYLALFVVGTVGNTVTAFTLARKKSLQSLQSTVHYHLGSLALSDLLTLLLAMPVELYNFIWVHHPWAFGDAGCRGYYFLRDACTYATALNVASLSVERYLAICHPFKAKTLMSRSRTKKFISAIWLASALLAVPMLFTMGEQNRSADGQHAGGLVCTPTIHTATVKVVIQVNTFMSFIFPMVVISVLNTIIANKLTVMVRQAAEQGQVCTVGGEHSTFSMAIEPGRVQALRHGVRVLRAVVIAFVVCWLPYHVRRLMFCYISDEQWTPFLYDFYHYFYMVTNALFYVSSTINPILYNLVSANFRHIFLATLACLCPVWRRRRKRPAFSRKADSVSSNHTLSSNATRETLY
Jurkat NFkB inh: lowers PMA/ionomycin-induced NF-kB signal in Jurkat cells; PMA/ionomycin-induced NF-kB luciferase reporter, luminescence; actives 0.53% (n = 330,000); inhibition, % at 4 µM; AID 435003; in the data active = inhibition above about 50%
Mdm2-MdmX inh: inhibitors of human Mdm2/MdmX interaction; SaOS-2 split-luciferase Mdm2/MdmX complementation, luminescence; O15151+Q00987; actives 3% (n = 330,000); inhibition, % at 8 µM;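 active = inhibition of at least 50% at 8 µM in the primary screen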
Bfl-1 A1 inh: inhibitors of the anti-apoptotic protein A1, read as caspase activation; MEF A1-2A-BIM cells, Caspase-Glo 3/7 luminescence, 3 h; percent of clofoctol response, vehicle zero; caspase activation, % (no concentration beside the values); actives 0.066% (n = 330,000);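 active = over half of replicate activation scores above 10%, or exactly half above 10 with the replicate mean above 10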
697 NFkB inh: inhibitors of the PMA/ionomycin-induced NF-kB reporter in 697 B cells; inhibition, % at 4 µM; actives 0.33% (n = 330,000); 697 B-cell NF-kB luciferase reporter, 16 h; AID 435022; in the data active = inhibition above about 35%
Beta apoptosis: beta cell apoptosis inhibition. INS-1E cytokine-induced death, ATP luminescence, 48 h; percent of positive-control rescue, neutral wells zero. protection from apoptosis, % (concentration not given with the values). actives 0.8% (n = 300,000). AID 435005;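 active = Every replicate reaches about 75%, or at least half do and their mean reaches it too, limit read from the data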;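 note: 0% = cytokine-treated negative control wells and 100% = positive control rescue; higher means more ATP so stronger rescue from cytokine killing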
697 NFkB conf: inhibitors of the PMA/ionomycin-induced NF-kB reporter in 697 B cells, retest; shares compounds with 697 NFkB inh; 697 B-cell NF-kB luciferase, 16 h; inhibition, % at 4 µM; actives 35% (n = 2,000); in the data active = inhibition mostly above about 28%, no sharp cut-off; inactive = mostly below about 22%
Mdm2-MdmX conf: human Mdm2/MdmX binding inhibition, confirmed. shares compounds with Mdm2-MdmX inh. luminescent assay. inhibition, % at 8 µM. actives 55% (n = 10,000). AID 489028; in the data active = inhibition above about 40%
FLuc counter: inhibits full-length luciferase, flagging false Mdm2/MdmX hits. shares compounds with Mdm2-MdmX inh. SaOS-2 full-length luciferase counterscreen, luminescence. inhibition, % at 8 µM. actives 77% (n = 6,200). AID 504607;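 active = mean inhibition at 8 µM reaching about 37%, which flags the compound as non-specific, limit read from the data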;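 note: p53-null SaOS-2 cells with luciferase driven by a doxycycline-inducible promoter; compound on cells about two nights before reading with doxycycline added after day one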
Starred values were filed as active, the others as inactive; i = inactive; . = no result given.

SMILES	NTR1 agonist	Jurkat NFkB inh	Mdm2-MdmX inh	Bfl-1 A1 inh	697 NFkB inh	Beta apoptosis	697 NFkB conf	Mdm2-MdmX conf	FLuc counter
CC(=O)c1ccc(N/N=C(/C(N)=O)C2=NC(C)(C)Cc3ccccc32)cc1	0.9	-47.7	63.1*	-0.3	-420.1	4.4	-193.4	38.6	63.4*
CSc1ccc(/C=C/c2ccc3cccc(O)c3n2)cc1	3.3	-76.9	-40.4	-11.0	-193.6	15.7	.	.	.
COc1cc(Cl)ccc1OCc1cc(C(=O)NCCCN2CCCC2=O)no1	1.4	3.2	9.0	0.9	-5.4	-7.3	.	.	.
NC(=S)NNc1ccnc2cc(Cl)ccc12	-0.9	-7.4	-2.7	0.0	4.7	-10.1	.	.	.
COc1ccccc1-c1noc2ncnc(Nc3cccc(C)c3C)c12	-2.1	9.0	1.9	2.6	-4.3	.	.	.	.
CCc1ccc(NC(=O)[C@H](Cc2c[nH]c3ccccc23)NC(=O)[C@@H]2Cc3ccccc3CN2)cc1	1.6	-67.1	92.9*	-2.4	i	.	-75.8	83.3*	24.1
Cc1cc(C(F)(F)F)c(C#N)c(SCC(=O)Nc2nc3ccccc3s2)n1	7.3	-76.8	65.9*	-6.2	i	16.6	-297.5	82.1*	142.3*
CCOc1ccc(NC(=O)CN(C)C(=O)c2cn(-c3ccc(F)cc3)nc2-c2cccc(OC)c2)cc1OCC	8.9	2.7	23.9	2.0	-3.1	5.8	.	.	.
COc1cccc(/C=C2/SC(=S)N(CCCC(=O)Nc3ccc(O)cc3)C2=O)c1	8.5	-8.0	100.4*	0.1	79.6*	-11.0	74.4*	84.7*	2.7
Cc1ccc(S(=O)(=O)N2CCCCC2CCNC(=O)C(=O)NCc2ccccc2C)cc1 (centres undefined)	2.4	17.2	47.8	-0.2	-8.9	.	.	.	.
COc1cc(OC)c2c(-c3cccc(-c4ccc(OC)c(F)c4)c3)cc(=O)oc2c1	1.4	.	67.6*	.	-347.0	.	-258.1	48.9*	104.3*
CCOC(=O)C1CCN(S(=O)(=O)c2ccc(NC(=O)c3ccco3)cc2)CC1	0.7	16.3	13.2	1.0	-10.7	-1.3	.	.	.
CC(C)OCCCNC(=O)c1c(N)n(/N=C/c2ccccn2)c2nc3ccccc3nc12	13.5	38.9	64.4*	-0.1	44.2*	21.2	36.8*	52.0*	63.2*
Cc1ccc(S(=O)(=O)N[C@@H](C)C(=O)OCC(=O)N2c3ccccc3NC(=O)C2(C)C)cc1	0.8	-7.6	0.9	-0.2	-14.2	-2.4	.	.	.
CCOC(=O)c1[nH]c(C)c(C(=O)NCCc2ccc(OC)cc2)c1C	0.2	-4.0	12.3	-0.3	35.7*	1.4	14.3	.	.
Cc1c(O)ccc(/C=N/Nc2ncccc2[N+](=O)[O-])c1O	1.7	-131.2	-64.9	-7.1	-370.9	6.2	-277.8	.	.
Cc1cccc(NC(=O)CCC2CCN(C(=O)c3ccc(C)s3)CC2)c1	0.1	2.0	16.5	0.7	10.1	3.2	.	.	.
C(=N\Nc1nc(Nc2ccccc2)nc(Nc2ccccc2)n1)/c1cccnc1	6.6	-15.2	72.1*	2.8	35.1*	19.4	30.5*	50.7*	81.1*
CCOc1ccccc1CNC(=O)c1cc2oc3ccccc3c2n1C	5.6	-32.6	83.7*	0.2	-359.0	7.5	-162.8	86.8*	26.3
COc1cc(SC)ccc1C(=O)Nc1ccc(Br)cn1	2.0	-86.6	60.4*	-6.7	-320.8	4.5	-452.2	48.0*	126.2*
Cc1ccc(NC(=O)c2nc[nH]c2C(=O)NCCCNC(=O)c2[nH]cnc2C(=O)Nc2ccc(C)cc2)cc1	2.4	-145.3	67.6*	0.4	36.3*	37.9	15.7	32.2	.
O=C(CN1CCN(C(=O)C2CCCO2)CC1)Nc1ccc(Cl)cc1 (centres undefined)	-1.1	-16.4	-19.6	0.3	-15.7	1.0	.	.	.
COc1ccc(N(CC(=O)Nc2ccc(S(=O)(=O)N3CCCCC3)cc2)S(C)(=O)=O)cc1OC	-1.9	7.5	21.9	0.7	-34.4	0.4	.	.	.

Bioassay records (PubChem)
